Source: PubChem BioAssay AID720616 (Broad Institute, 2013)
Entries with a potency or affinity are not part of this list. Values without a mark were called inactive.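 How the source made its calls: active means ATP viability loss whose half-effect dose is at most twice the top dose, in all three treatment times; inconclusive means calls differ between the treatment times; inactive means inactive at every treatment time.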

test: U-251 glioblastoma cell viability loss, late-stage follow-up, mechanism study for HRAS target identification, CellTiter-Glo ATP luminescence, several timepoints, dry powder (AID 720616); details: U-251 glioblastoma viability; series mostly up to 35 µM; activity change, negative = viability loss: at the top concentration

SMILES | activity change, negative = viability loss [%]
Cc1onc(C(=O)N2CCN(C(c3ccc(Cl)cc3)c3ccc(Cl)cc3)CC2)c1[N+](=O)[O-] | -27.1
CCC(=O)N(c1ccc(OC)c(Cl)c1)C(C(=O)NCCc1ccccc1)c1cccs1 (stereo not drawn) | -7.26
Cc1onc(C(=O)N2CCN(C(c3ccncc3)c3ccncc3)CC2)c1[N+](=O)[O-] | 1.54
